# Results from PubChem BioAssay (NCI).
# Values joined by “and” are separate entries in the source; they are usually repeats but may differ in a detail not shown here. Identical values can stand only once. About 83,000 compounds went through this panel and 20% of them were active in at least one assay; those are over-represented in the sample as a whole.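 Treatment: one concentration, 48 hours, 96-well format. Scoring: percent growth, with anything below 10 considered active.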 Active and inactive are the calls of the source.
# What was measured:
# Test in all cases: NCI-60 one-dose screen, 48 h (100 = growth as untreated, 0 = no growth, -100 = all killed)
# HCT-15 colon = conditions: 10 µM
# HT29 colon = conditions: 10 µM
# SNB-75 CNS = conditions: 10 µM
# SNB-19 CNS = conditions: 10 µM
# U251 CNS = conditions: 10 µM
# PC-3 prostate = conditions: 10 µM
# SK-MEL-5 melanoma = conditions: 10 µM
# UACC-62 melanoma = conditions: 10 µM unless noted
# LOX IMVI melanoma = conditions: 10 µM
# SK-MEL-28 melanoma = conditions: 10 µM
# SK-MEL-2 melanoma = conditions: 10 µM
# SN12C renal = conditions: 10 µM
# UO-31 renal = conditions: 10 µM
# ACHN renal = conditions: 10 µM
# CAKI-1 renal = conditions: 10 µM
# A498 renal = conditions: 10 µM
# HL-60(TB) leukemia = conditions: 10 µM
# CCRF-CEM leukemia = conditions: 10 µM
# TK-10 renal = conditions: 10 µM unless noted
# EKVX NSCLC = conditions: 10 µM
SMILES,growth (HCT-15 colon),growth (HT29 colon),growth (SNB-75 CNS),growth (SNB-19 CNS),growth (U251 CNS),growth (PC-3 prostate),growth (SK-MEL-5 melanoma),growth (UACC-62 melanoma),growth (LOX IMVI melanoma),growth (SK-MEL-28 melanoma),growth (SK-MEL-2 melanoma),growth (SN12C renal),growth (UO-31 renal),growth (ACHN renal),growth (CAKI-1 renal),growth (A498 renal),growth (HL-60(TB) leukemia),growth (CCRF-CEM leukemia),growth (TK-10 renal),growth (EKVX NSCLC)
CCOP(=O)(OCC)C(O)c1ccccc1Cl (stereo unspecified),88.8% (inactive),105% (inactive),98.5% (inactive),105% (inactive),99.5% (inactive),98.3% (inactive),103% (inactive),108% (inactive),97.9% (inactive),114% (inactive),93% (inactive),106% (inactive),90.5% (inactive),96.8% (inactive),101% (inactive),103% (inactive),106% (inactive),93.9% (inactive),–,–
N#CCc1ccccc1,102% (inactive),114% (inactive),105% (inactive),98.6% (inactive),95.8% (inactive),96.9% (inactive),99.4% (inactive),102% (inactive),94.1% (inactive),106% (inactive),99.9% (inactive),99.6% (inactive),93% (inactive),108% (inactive),104% (inactive),–,105% (inactive),97.3% (inactive),108% (inactive),–
Oc1ccccc1-c1ccccc1,104% (inactive) and 94.6% (inactive),97% (inactive) and 98.8% (inactive),97.4% (inactive) and 79.2% (inactive),101% (inactive) and 93.4% (inactive),99% (inactive) and 98.1% (inactive),94.4% (inactive) and 98.6% (inactive),–,98.5% (inactive) and 96% (inactive),92.3% (inactive) and 108% (inactive),112% (inactive) and 102% (inactive),98.1% (inactive) and 98.2% (inactive),104% (inactive) and 92.6% (inactive),91.1% (inactive),95.2% (inactive) and 104% (inactive),97.4% (inactive) and 121% (inactive),85.5% (inactive) and 108% (inactive),96.2% (inactive) and 103% (inactive),103% (inactive) and 94.8% (inactive),97.4% (inactive) and 105% (inactive),116% (inactive)
O=c1[nH]c2ccccc2n1C1CCN(CCCC(c2ccc(F)cc2)c2ccc(F)cc2)CC1,37.7% (inactive) and -3.08% (active),9.69% (active) and -2.65% (active),77.1% (inactive) and 106% (inactive),77.9% (inactive) and 68.2% (inactive),-1.25% (active) and 17.5% (inactive),-21.4% (active) and 21.3% (inactive),–,38.4% (inactive) and 30.3% (inactive),15.6% (inactive) and -22.7% (active),82.2% (inactive) and -53.2% (active),95.8% (inactive) and 63.6% (inactive),40.7% (inactive) and 58% (inactive),33.1% (inactive) and 12.5% (inactive),44.4% (inactive),35.5% (inactive) and 54% (inactive),27.2% (inactive) and -9.09% (active),-41.7% (active) and -41.6% (active),-0.815% (active) and 31.2% (inactive),62.1% (inactive) and 63.3% (inactive),42.1% (inactive) and 51.4% (inactive)
COC(C(=O)C(O)C(C)O)C1Cc2cc3cc(OC4CC(OC(C)=O)C(OC5CC(O)C(OC)C(C)O5)C(C)O4)cc(O)c3c(O)c2C(=O)C1OC1CC(OC2CC(OC3CC(C)(O)C(OC(=O)C(C)C)C(C)O3)C(O)C(C)O2)C(O)C(C)O1 (stereo unspecified),25.1% (inactive),-2.06% (active),-74% (active),-4.78% (active),8.24% (active),1.13% (active),-97.3% (active),-97% (active),1.99% (active),–,-60.7% (active),5.41% (active),-35.2% (active),3.27% (active),17.1% (inactive),–,-46.3% (active),-13.4% (active),20.2% (inactive),-16% (active)
C[CH2][Hg][S]c1ccccc1C(=O)O,-84.7% (active),-59% (active),-43.7% (active),50.6% (inactive),-6.81% (active),55.8% (inactive),-68.3% (active),–,-54.9% (active),-87.5% (active),-52.4% (active),-60.6% (active),-61.8% (active),-92.9% (active),-95.2% (active),18.1% (inactive),-17.6% (active),-17.5% (active),-94.2% (active),63.6% (inactive)
O=[N+]([O-])/C=C/c1ccc([N+](=O)[O-])cc1,-30.1% (active) and 12.6% (inactive),-46.8% (active) and 72.9% (inactive),48.7% (inactive) and 90.1% (inactive),72.6% (inactive) and 96.2% (inactive),-16.5% (active) and 87.8% (inactive),43.4% (inactive) and 92% (inactive),–,71.5% (inactive) and 81.1% (inactive),-90.1% (active) and 70% (inactive),82.2% (inactive) and 103% (inactive),-43.8% (active) and 79.7% (inactive),64.4% (inactive) and 62% (inactive),-82.9% (active) and 62.7% (inactive),21.5% (inactive) and 76.4% (inactive),38.8% (inactive),19.7% (inactive) and 126% (inactive),17.1% (inactive) and 55.2% (inactive),34.8% (inactive),18.8% (inactive) and 88.6% (inactive),78.2% (inactive) and 84.1% (inactive)
C#CC1(O)CCC(C(C)(C)C)CC1 (stereo unspecified),91.6% (inactive),104% (inactive),113% (inactive),103% (inactive),106% (inactive),97.1% (inactive),–,104% (inactive),110% (inactive),120% (inactive),112% (inactive),104% (inactive),108% (inactive),104% (inactive),110% (inactive),99.5% (inactive),140% (inactive),96.6% (inactive),106% (inactive),118% (inactive)
C[C@]12CC[C@H]3[C@@H](CCC4=CC(=O)CC[C@@H]43)[C@@H]1CC[C@@H]2OC(=O)N(CCCl)N=O,66.8% (inactive),59% (inactive),50.1% (inactive),34.5% (inactive),30.6% (inactive),43.1% (inactive),–,20.6% (inactive),39.3% (inactive),90.2% (inactive),27.4% (inactive),23.2% (inactive),40.8% (inactive),13% (inactive),27.4% (inactive),58% (inactive),-22.6% (active),11% (inactive),87.6% (inactive),119% (inactive)
C/C(=C\c1ccc(Cl)c(Cl)c1)[N+](=O)[O-],-66.8% (active) and 101% (inactive),-52.3% (active) and 102% (inactive),90.3% (inactive),87.4% (inactive) and 103% (inactive),-23.9% (active) and 87.8% (inactive),-35% (active) and 85.2% (inactive),–,13.5% (inactive) and 92.4% (inactive),-75.1% (active) and 90.1% (inactive),-24.5% (active) and 103% (inactive),18.1% (inactive) and 95.5% (inactive),-43.4% (active) and 101% (inactive),-84.4% (active) and 97.6% (inactive),-70.7% (active) and 105% (inactive),121% (inactive),103% (inactive) and 79.2% (inactive),-26.5% (active) and 83.5% (inactive),8.59% (active) and 85.4% (inactive),4.82% (active) and 91.4% (inactive),94.6% (inactive)
CC(=O)[O][Hg][c]1c(C)c(C)cc(C)c1C,-39.6% (active),-62.1% (active),-81.2% (active),39.8% (inactive),-97.3% (active),-77.3% (active),–,-26.1% (active),-95.3% (active),-37.9% (active),-48.3% (active),-13.8% (active),-86.2% (active),34.1% (inactive),-83.9% (active),101% (inactive),-13.1% (active),3.85% (active),-82.6% (active),-62.9% (active)
